Records with an inconclusive call do not appear. Calls of active or inactive are those of the source. Unless noted, calls come from the whole dose curve; as a rule, active = well fitted curve in either direction with a large enough effect (not every such curve was filed as active); inconclusive = small, poorly fitted or top-dose-only effect, or another doubt; inactive = flat fitted curve, though single readings scatter.
Assays:
[1] = target: Lysosomal acid glucosylceramidase (Homo sapiens) (UniProt P04062); assay: Glucocerebrosidase-p2 (AID 348; in the data active = potency below about 10 µM; note: potency is the fitted concentration of half-maximal effect); conditions: purified GBA, blue fluorogenic substrate, 40 min
Sequence of Lysosomal acid glucosylceramidase (Homo sapiens) (P04062 whole entry, looked up): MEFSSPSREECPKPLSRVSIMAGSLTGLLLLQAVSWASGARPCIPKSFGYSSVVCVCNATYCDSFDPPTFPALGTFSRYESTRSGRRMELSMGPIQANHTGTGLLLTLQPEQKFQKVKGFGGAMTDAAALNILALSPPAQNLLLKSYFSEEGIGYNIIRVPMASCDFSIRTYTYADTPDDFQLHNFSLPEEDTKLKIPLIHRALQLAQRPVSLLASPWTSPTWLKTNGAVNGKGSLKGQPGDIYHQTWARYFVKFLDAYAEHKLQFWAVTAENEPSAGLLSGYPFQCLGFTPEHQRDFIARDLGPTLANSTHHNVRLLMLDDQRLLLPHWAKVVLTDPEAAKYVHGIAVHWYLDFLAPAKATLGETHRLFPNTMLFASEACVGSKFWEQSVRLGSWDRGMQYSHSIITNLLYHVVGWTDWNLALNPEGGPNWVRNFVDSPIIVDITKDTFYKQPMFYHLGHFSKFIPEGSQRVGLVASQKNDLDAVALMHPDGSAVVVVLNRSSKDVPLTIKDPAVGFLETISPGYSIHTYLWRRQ
Outline: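 Compounds titrated from 0.6 nM upwards against 0.2 nM enzyme in pH 5.9 citric acid/KH2PO4, taurocholate, tween-20; blue fluorogenic substrate 80 uM, 40 min room temperature, stopped and read Ex 365/Em 440 for AC50.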

[2] = AP1 Signaling Pathway (AID 357); conditions: ME-180 AP-1-bla reporter, EGF-induced, beta-lactamase ratio, 5 h; at 7.69 µM (top of the series) unless noted; note: % is set by controls: 0 for no effect and ±100 for the full control effect
Outline: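 ME-180 cells with beta-lactamase reporter under AP-1 response element, stimulated with EC50 EGF; compounds tested in titration series, 5 h at 37 °C. CCF4 substrate added 2.5 h at room temperature; 460/530 nm emission ratio gave %activity and AC50.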

[3] = target: Cytochrome P450 1A2 (Homo sapiens) (UniProt P05177); assay: p450-cyp1a2 (AID 410; calls by dose curve; note: potency is the fitted concentration of half-maximal effect;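 for activity change, negative = inhibition: -100% = full effect of reference inhibitor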); conditions: recombinant CYP1A2, luciferin-ME demethylation, luminescence; series mostly up to 11.4 µM
Sequence of Cytochrome P450 1A2 (Homo sapiens) (P05177 whole entry, looked up): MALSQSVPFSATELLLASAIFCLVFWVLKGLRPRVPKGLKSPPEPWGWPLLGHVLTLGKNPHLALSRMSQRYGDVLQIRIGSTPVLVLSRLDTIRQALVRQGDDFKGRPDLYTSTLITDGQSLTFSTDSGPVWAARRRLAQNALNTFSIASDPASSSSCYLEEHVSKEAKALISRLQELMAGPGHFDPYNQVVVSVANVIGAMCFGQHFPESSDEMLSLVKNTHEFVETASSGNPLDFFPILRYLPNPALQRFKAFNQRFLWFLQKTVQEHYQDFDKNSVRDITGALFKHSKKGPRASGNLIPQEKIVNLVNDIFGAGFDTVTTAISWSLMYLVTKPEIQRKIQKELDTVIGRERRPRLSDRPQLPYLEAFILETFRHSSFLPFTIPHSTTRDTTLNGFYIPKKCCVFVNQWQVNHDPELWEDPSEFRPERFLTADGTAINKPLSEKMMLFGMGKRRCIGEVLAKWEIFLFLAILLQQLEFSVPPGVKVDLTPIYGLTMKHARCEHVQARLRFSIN
Outline: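 Human CYP1A2 (20nM) demethylated Luciferin-ME at its Km (100uM) in 100mM KPO4. After 10 min compound preincubation, NADPH regeneration ran the reaction 60 min at room temperature. Luciferin was read by luminescence, normalized to 57 uM furafylline.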

[4] = Stat Signaling Pathway (AID 446); conditions: ME-180 (cervical carcinoma) SIE beta-lactamase reporter, IL-6 stimulated, 5 h; at 7.69 µM (top of the series) unless noted;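 note: ME-180 cervical cancer cells given 40 pM IL-6 alongside compound; SIE-controlled beta-lactamase reporter measured as 460/530 nm FRET emission ratio; % is set by controls: 0 for no effect and ±100 for the full control effect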
Outline: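 IL-6/STAT signaling read in ME-180 cells via an SIE beta-lactamase reporter. Stimulus was 40 pM IL-6 (its AC50) for 5 hrs, so both activation and inhibition register.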

[5] = target: Glucocorticoid receptor (Homo sapiens) (UniProt P04150); assay: GR-GFP Redistribution (AID 450;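 active = compounds whose dose series gives a full or clear partial fitted curve of increased nuclear translocation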; note: potency is the fitted concentration of half-maximal effect); conditions: U2OS GR-GFP nuclear translocation, laser cytometry, 2 h
Sequence of Glucocorticoid receptor (Homo sapiens) (P04150 whole entry, looked up, the tested form may be a part): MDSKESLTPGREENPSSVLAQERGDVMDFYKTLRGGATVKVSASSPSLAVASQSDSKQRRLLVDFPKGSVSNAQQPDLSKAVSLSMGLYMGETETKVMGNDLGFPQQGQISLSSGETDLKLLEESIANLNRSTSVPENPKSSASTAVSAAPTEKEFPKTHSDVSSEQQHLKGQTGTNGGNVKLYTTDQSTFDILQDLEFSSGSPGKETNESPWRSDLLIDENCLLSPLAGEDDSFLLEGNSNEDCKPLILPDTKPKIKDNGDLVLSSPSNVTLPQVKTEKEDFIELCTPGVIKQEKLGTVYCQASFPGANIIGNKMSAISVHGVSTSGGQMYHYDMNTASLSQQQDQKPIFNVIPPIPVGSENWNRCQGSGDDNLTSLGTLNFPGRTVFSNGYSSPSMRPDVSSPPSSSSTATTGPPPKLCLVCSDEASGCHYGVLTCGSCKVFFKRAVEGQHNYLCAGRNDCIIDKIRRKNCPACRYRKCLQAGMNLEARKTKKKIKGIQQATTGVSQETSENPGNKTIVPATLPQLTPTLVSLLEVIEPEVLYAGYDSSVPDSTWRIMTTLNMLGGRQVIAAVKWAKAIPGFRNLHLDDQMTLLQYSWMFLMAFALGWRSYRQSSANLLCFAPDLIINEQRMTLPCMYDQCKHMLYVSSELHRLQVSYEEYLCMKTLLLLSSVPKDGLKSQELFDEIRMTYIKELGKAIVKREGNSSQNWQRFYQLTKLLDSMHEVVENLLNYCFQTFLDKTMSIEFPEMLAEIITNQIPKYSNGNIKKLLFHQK

[6] = target: Glucocorticoid receptor (Homo sapiens) (UniProt P04150); assay: GR-EFC Redistribution (AID 451; calls by dose curve; note: potency is the fitted concentration of half-maximal effect); conditions: CHO-K1 GR-EFC translocation, beta-gal luminescence, 2 h
Outline: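 CHO-K1 cells stably expressing nuclear-localized β-gal enzyme acceptor and GR fused C-terminally to the enzyme donor fragment; ligand-driven nuclear translocation restores β-gal by complementation. Compounds titrated up to 46 uM final, 2 h at 37 °C; luminescence read.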

[7] = target: Mitogen-activated protein kinase 10 (Mus musculus) (UniProt Q61831); assay: JNK3 AlphaScreen Assay (AID 530); conditions: JNK3 lysate, c-Jun phosphorylation; series mostly up to 11.4 µM;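 note: kinase came from lysate of stimulated human HepG2 cells; signal reports phosphorylation of biotinylated GST-cJun 1-79 at Ser73 with 10 µM ATP; % is set by controls: 0 for no effect and ±100 for the full control effect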
Outline: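 JNK3 came from HepG2 lysates pre-activated with IL-1beta and TNF-alpha and phosphorylated biotinylated GST-cJun (1-79) at 10 uM ATP, pH 7.6, room temperature. Compounds were titrated. AlphaScreen signal used anti-phospho-cJun (Ser73) antibody.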

[8] = target: 3',5'-cyclic-AMP phosphodiesterase 4B (Homo sapiens) (UniProt Q07343); assay: qHTS Assay for Inhibitors of PDE-IV (AID 607; active = well fitted activation curve with a large enough effect in the main read-out, with a control signal flat, not every such curve was filed as active; note: % of control where 0% means no effect); conditions: HEK293 ACTOne CNG channel cells, membrane potential fluorescence; series mostly up to 22.9 µM
Sequence of 3',5'-cyclic-AMP phosphodiesterase 4B (Homo sapiens) (Q07343 whole entry, looked up): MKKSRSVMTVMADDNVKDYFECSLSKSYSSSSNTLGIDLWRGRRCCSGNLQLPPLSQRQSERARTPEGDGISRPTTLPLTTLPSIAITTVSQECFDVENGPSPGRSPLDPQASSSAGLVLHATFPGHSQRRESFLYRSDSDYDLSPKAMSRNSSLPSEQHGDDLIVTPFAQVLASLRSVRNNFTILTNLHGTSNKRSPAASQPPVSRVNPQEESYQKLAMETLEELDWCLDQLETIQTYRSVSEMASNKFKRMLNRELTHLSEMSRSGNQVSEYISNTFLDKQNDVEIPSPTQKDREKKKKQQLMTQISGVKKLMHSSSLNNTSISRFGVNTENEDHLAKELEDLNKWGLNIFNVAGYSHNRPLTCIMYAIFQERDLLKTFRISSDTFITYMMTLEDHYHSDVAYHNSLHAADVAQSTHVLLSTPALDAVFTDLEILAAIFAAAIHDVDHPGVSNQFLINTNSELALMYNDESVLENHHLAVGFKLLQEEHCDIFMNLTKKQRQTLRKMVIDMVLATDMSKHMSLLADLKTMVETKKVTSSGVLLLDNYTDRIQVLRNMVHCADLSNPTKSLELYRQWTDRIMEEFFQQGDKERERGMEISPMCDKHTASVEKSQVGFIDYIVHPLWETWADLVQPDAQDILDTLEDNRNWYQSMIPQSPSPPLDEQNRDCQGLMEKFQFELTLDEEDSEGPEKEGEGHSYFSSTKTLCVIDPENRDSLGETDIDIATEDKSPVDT
Outline: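 Live HEK293 cells with a modified cyclic nucleotide-gated (CNG) channel report intracellular cAMP via membrane-potential dye fluorescence (ex 535/em 590 nm). Endogenous PDE-IV was targeted. Compounds were tested at up to 22.9 uM final; RO 20-1724 100 uM served as control.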

[9] = NFAT Signaling Pathway (AID 444); conditions: Jurkat NFAT-bla M1, carbachol, beta-lactamase ratio, 5 h; at 7.69 µM (top of the series) unless noted;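 note: carbachol stimulus at about its EC50 of 1 µM final; % is set by controls: 0 for no effect and ±100 for the full control effect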
Outline: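 Jurkat cells carrying an NFAT-driven β-lactamase reporter and co-transfected muscarinic M1 receptor were treated with compound plus carbachol (1 uM final, an EC50 level) for 5 h at 37 °C. CCF4 loading followed for 1 h at RT; 460/530 nm ratio gave %activity.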

[10] = target: Cytochrome P450 3A4 (Homo sapiens) (UniProt P08684); assay: qHTS Assay for Inhibitors and Substrates of Cytochrome P450 3A4 (AID 884; active = well fitted curve in the direction sought with a large enough effect; an effect the other way counts as inactive or inconclusive; note: potency is the fitted concentration of half-maximal effect; nearly all actives have a fitted effect of over 50% in size); conditions: recombinant CYP3A4, Luciferin-PPXE luminescence; series mostly up to 57.1 µM
Sequence of Cytochrome P450 3A4 (Homo sapiens) (P08684 whole entry, looked up): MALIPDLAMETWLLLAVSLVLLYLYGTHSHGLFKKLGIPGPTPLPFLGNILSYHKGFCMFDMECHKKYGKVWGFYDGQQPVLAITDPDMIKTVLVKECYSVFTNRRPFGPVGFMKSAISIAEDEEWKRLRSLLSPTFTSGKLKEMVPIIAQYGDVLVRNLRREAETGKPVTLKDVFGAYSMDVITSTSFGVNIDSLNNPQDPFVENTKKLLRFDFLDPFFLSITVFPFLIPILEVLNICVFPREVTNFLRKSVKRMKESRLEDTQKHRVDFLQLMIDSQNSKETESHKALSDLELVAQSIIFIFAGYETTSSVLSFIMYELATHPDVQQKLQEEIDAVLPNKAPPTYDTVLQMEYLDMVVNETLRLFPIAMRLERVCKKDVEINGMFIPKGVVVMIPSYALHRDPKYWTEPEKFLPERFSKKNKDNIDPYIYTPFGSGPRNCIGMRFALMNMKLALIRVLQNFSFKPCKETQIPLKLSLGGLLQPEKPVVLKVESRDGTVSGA
Outline: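 20 nM human CYP3A4 with 25 uM Luciferin-PPXE (at KM) in 200 mM KPO4, preincubated 10 min with compound; NADPH regeneration started a 60 min RT reaction. Luciferin detected by luminescence, normalized to 57 uM ketoconazole as full inhibition.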

[11] = target: Cytochrome P450 3A4 (Homo sapiens) (UniProt P08684); assay: qHTS Assay for Activators of Cytochrome P450 3A4 (AID 885; active = well fitted curve in the direction sought with a large enough effect; an effect the other way counts as inactive or inconclusive; note: nearly all actives have a fitted effect of over 65% in size); conditions: recombinant CYP3A4, Luciferin-PPXE luminescence, 60 min; series mostly up to 11.4 µM
Outline: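 Quantitative HTS format: compounds preincubated with 20nM human CYP3A4 and Luciferin-PPXE substrate at KM, reaction started by NADPH regeneration, stopped after 60 min, luciferase luminescence read 20 min later.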

ClC(Cl)(Cl)C(N1CCN(c2ccccc2)CC1)N1CCN(c2ccccc2)CC1
inactive: Potency [1] > 11.4 µM | activity change, negative = inhibition [2] -0.388% | activity change, negative = inhibition [3] -14.9% [at 2.29 µM] | activity, negative = inhibition [4] -6.12% | Potency [5] > 46 µM | Potency [6] > 9.22 µM | Potency [7] | Potency [8]

CC(C)C12CC[C@@]3(CC[C@H]4[C@@](C)(CCC[C@]4(C)C(=O)O)[C@@H]3C1)[C@@H](CN)C2
inactive: Potency [1] > 11.4 µM | activity change, negative = inhibition [2] -3.83% | Potency [3] | activity, negative = inhibition [4] 1.18% | Potency [5] > 46 µM | Potency [6] > 9.22 µM | Potency [7] | Potency [8]

C[C@@H]1c2ccccc2Cn2cc3c(c21)C(=O)c1cccc(OP(=O)(O)OCc2ccccc2)c1C3=O
inactive: Potency [1] > 11.4 µM | activity change, negative = inhibition [2] -3.62% | activity, negative = inhibition [4] -19.6% | Potency [5] > 46 µM | Potency [6] > 9.22 µM | Potency [7] | Potency [8]
active: Potency [3] 3.16 µM

OC[C@@H]1O[C@H](n2cnc3c(/C=C(\O)c4ccccc4)ncnc32)[C@H](O)[C@@H]1O
active: Potency [3] 0.501 µM
inactive: Potency [1] > 11.4 µM | activity change, negative = inhibition [2] -7.91% | activity, negative = inhibition [4] -0.249% | Potency [5] > 46 µM | Potency [6] > 9.22 µM | Potency [7] | Potency [8]

c1ccc([P+](CC[P+](c2ccccc2)(c2ccccc2)c2ccccc2)(c2ccccc2)c2ccccc2)cc1
inactive: Potency [1] > 11.4 µM | activity change, negative = inhibition [2] 1.2% | Potency [3] | activity, negative = inhibition [4] 7.49% | Potency [5] > 46 µM | Potency [6] > 9.22 µM | Potency [7] | Potency [8]

N/N=C1/CC(=O)NC(=O)N1
active: Potency [3] 0.631 µM
inactive: Potency [1] > 11.4 µM | activity change, negative = inhibition [2] 2.16% | activity, negative = inhibition [4] -13% | Potency [5] > 46 µM | Potency [6] > 9.22 µM | Potency [7] | Potency [8]

O=C(O)C[C@H](S)C(=O)O
inactive: Potency [1] > 11.4 µM | activity change, negative = inhibition [2] -3.09% | Potency [3] | activity, negative = inhibition [4] -8.04% | Potency [5] > 46 µM | Potency [6] > 9.22 µM | Potency [7] | Potency [8]

COc1ncc2nc(CCc3ccccc3)c(=O)n(C)c2n1
active: Potency [3] 5.01 µM
inactive: Potency [1] > 11.4 µM | activity change, negative = inhibition [2] -29.7% | activity, negative = inhibition [4] -1.2% | Potency [5] > 9.22 µM | Potency [6] > 46 µM | Potency [7] | Potency [8]

COc1ccc2c3c(ccc2c1)N[C@H](C(=O)O)CC3
inactive: Potency [1] > 11.4 µM | activity change, negative = inhibition [2] -4.14% | activity, negative = inhibition [4] -6.67% | Potency [5] > 46 µM | Potency [6] > 9.22 µM | Potency [7] | Potency [8]
active: Potency [3] 0.501 µM

N[C@@H](Cc1cccnn1)C(=O)O
inactive: Potency [1] > 11.4 µM | activity change, negative = inhibition [2] 2.23% | activity, negative = inhibition [4] 2.86% | Potency [5] > 46 µM | Potency [6] > 9.22 µM | Potency [7] | Potency [8]
active: Potency [3] 3.16 µM

CN(C)c1ccc(C2N([C@H](C#N)c3ccc(N(C)C)cc3)CCCN2[C@@H](C#N)c2ccc(N(C)C)cc2)cc1 (stereo partly specified)
inactive: Potency [1] > 11.4 µM | activity change, negative = inhibition [2] 0.74% | activity, negative = inhibition [4] 6.93% | Potency [5] > 46 µM | Potency [6] > 9.22 µM | Potency [7] | Potency [8]
active: Potency [3] 5.01 µM

N=C1CCC[C@@H]1C(=S)SCCC(N)=O
inactive: Potency [1] > 11.4 µM | activity change, negative = inhibition [2] -7.71% | activity, negative = inhibition [4] -12.4% | Potency [5] > 46 µM | Potency [6] > 9.22 µM | Potency [7] | Potency [8]
active: Potency [3] 3.16 µM

CN(C)CCC(=O)[C@@]1(O)CC[C@H]2[C@H]3CC=C4C[C@@H](O)CC[C@]4(C)[C@H]3CC[C@]21C
inactive: Potency [1] > 11.4 µM | activity change, negative = inhibition [2] 3.32% | Potency [3] | activity, negative = inhibition [4] -18.3% | Potency [5] > 46 µM | Potency [6] > 9.22 µM | Potency [7] | Potency [8]

Cn1c(Sc2ccc(-c3cccnc3)n2C)ccc1-c1cccnc1
inactive: Potency [1] > 11.4 µM | activity change, negative = inhibition [2] 1.8% | activity change, negative = inhibition [9] -29.9% | Potency [5] > 46 µM | Potency [6] > 9.22 µM | Potency [8] | Potency [11]
active: Potency [3] 0.398 µM | Potency [10] 0.631 µM

Cc1ccc(C)c(/C(=N\N=C(N)N)C2CC2)c1
inactive: Potency [1] > 11.4 µM | activity change, negative = inhibition [2] -1.56% | activity change, negative = inhibition [3] 1.1% [at 2.29 µM] | activity, negative = inhibition [4] 4.46% | Potency [5] > 46 µM | Potency [6] > 9.22 µM | Potency [7] | Potency [8]

CN(C)CCCN1CCC2(CCC(C(C)(C)C)CC2)CC1
inactive: Potency [1] > 11.4 µM | activity change, negative = inhibition [2] -6.54% | Potency [3] | activity, negative = inhibition [4] 8.08% | Potency [5] > 46 µM | Potency [6] > 9.22 µM | Potency [7]

CC(C)(CO[C@H]1C[C@H]2CC[C@@]1(C)C2(C)C)[N+](=O)[O-]
inactive: Potency [1] > 11.4 µM | activity change, negative = inhibition [2] -1.64% | Potency [3] | activity, negative = inhibition [4] -3.85% | Potency [5] > 46 µM | Potency [6] > 9.22 µM | Potency [7] | Potency [8]
